A short description of experiment [1]: antimalarial activity against Dd2 strain (AID 2302;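 active means growth inhibition above 50% at the single 2 µM test dose, taken to imply half-maximal potency below 2 µM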;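 further: 0% = DMSO untreated growth and 100% = chloroquine plus artemisinin killed control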). As to conditions: P. falciparum Dd2 in RBCs, LDH growth readout, 72 h; at 2 µM; stronger effect = higher value.
Experiment [2] in a line: human hepatoma cell viability loss – ATP luminescence, cytotoxicity control for P. falciparum antimalarial project, primary screen (AID 2303;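 active means inhibition above 50%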;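 further: 0% = DMSO wells and 100% = digitonin-killed cells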). As to conditions: HepG2 viability, 24-48 h, at 10 µM, stronger effect = higher value.
Experiment [3] has as its target L-lactate dehydrogenase (Plasmodium falciparum (isolate CDC / Honduras)) (UniProt Q27743). The experiment in a line: PfLDH activity inhibition – cell lysate, 3D7 strain, counter-screen for P. falciparum growth inhibition project (AID 2304).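 Further: 0% = vehicle and 100% = reference inhibitor.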 As to conditions: P. falciparum 3D7 crude extract, LDH APAD/NBT absorbance; at 2 µM; stronger effect = higher value. In general terms: Counterscreens check selectivity or assay interference.

Experiment [4] is described as follows: inhibition of 3D7 malaria parasite growth – strain 3D7 (AID 2306).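 Further: 0% = DMSO wells and 100% = chloroquine plus artemisinin control wells.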 The settings on record: P. falciparum 3D7 erythrocytic growth, LDH absorbance, 72 h; at 2 µM; stronger effect = higher value.
In experiment [5] the target is Calcium-dependent protein kinase 1 (Plasmodium falciparum (isolate 3D7)) (UniProt P62344). The experiment in a line: PfCDPK1 kinase inhibitors, biochemical, TCAMS library (AID 1159585; cut-off not given, nearly all actives have IC50 up to about 0.98 µM;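 further: inhibitors leave more ATP so luminescence rises with inhibition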). As to conditions: recombinant PfCDPK1, Kinase-Glo ATP depletion luminescence. For orientation: In Kinase-Glo more light means more ATP remaining.
Calcium-dependent protein kinase 1 (Plasmodium falciparum (isolate 3D7)), sequence (P62344 whole entry, looked up): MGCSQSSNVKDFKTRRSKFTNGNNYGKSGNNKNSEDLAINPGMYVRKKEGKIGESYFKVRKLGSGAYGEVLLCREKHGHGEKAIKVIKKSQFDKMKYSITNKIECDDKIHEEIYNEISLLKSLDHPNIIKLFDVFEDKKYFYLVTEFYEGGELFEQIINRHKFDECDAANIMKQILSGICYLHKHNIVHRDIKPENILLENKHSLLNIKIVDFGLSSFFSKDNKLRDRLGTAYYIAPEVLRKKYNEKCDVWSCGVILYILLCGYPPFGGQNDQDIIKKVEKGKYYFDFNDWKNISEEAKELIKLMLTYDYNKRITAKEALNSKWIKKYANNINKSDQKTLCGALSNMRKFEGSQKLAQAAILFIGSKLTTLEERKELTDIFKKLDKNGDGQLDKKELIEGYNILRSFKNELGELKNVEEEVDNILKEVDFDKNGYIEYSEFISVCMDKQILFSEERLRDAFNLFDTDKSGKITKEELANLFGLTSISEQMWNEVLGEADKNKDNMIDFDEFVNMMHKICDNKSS
For experiment [6], the target named is Plasmodium falciparum protein kinase 6 (PK6, PF3D7_1337100) (UniProt Q8IDW1). As to the kind of experiment: PfPK6 kinase inhibitors, biochemical, TCAMS library (AID 1159586). As to conditions: recombinant PfPK6, Kinase-Glo ATP depletion luminescence.
Plasmodium falciparum protein kinase 6 (PK6, PF3D7_1337100), sequence (Q8IDW1 1-305): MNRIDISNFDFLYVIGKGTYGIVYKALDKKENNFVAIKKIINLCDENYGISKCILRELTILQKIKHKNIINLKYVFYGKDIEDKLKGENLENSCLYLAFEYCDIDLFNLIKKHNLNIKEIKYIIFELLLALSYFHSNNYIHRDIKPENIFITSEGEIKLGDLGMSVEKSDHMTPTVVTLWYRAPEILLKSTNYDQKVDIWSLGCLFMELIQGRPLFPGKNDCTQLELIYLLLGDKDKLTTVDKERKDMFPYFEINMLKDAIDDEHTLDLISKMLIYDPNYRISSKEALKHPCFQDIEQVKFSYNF
The target in experiment [7] is Protein kinase 7 (PK7), Plasmodium falciparum 3D7 (PF3D7_0213400) (UniProt Q7YTF7). As to the kind of experiment: inhibition of Plasmodium PK7 catalytic activity – biochemical, TCAMS antimalarial set, Kinase-Glo luminescence (AID 1159587). As to conditions: recombinant PfPK7, Kinase-Glo ATP depletion luminescence.
Protein kinase 7 (PK7), Plasmodium falciparum 3D7 (PF3D7_0213400), sequence (Q7YTF7 1-343): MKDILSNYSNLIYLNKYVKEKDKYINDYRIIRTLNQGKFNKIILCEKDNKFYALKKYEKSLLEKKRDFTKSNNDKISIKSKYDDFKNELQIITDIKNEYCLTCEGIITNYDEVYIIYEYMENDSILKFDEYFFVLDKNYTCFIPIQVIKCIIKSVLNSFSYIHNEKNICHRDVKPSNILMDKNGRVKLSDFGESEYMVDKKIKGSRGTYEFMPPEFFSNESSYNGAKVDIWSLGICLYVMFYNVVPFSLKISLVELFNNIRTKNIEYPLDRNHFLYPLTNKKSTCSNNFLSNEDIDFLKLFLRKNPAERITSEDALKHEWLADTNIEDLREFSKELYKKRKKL
Experiment [8] deals with Calcium-dependent protein kinase 4 (Plasmodium falciparum (isolate 3D7)) (UniProt Q8IBS5). The experiment in a line: PfCDPK4 kinase inhibitors, biochemical, TCAMS library (AID 1159588; cut-off not given, nearly all actives have IC50 up to about 0.91 µM). As to conditions: recombinant PfCDPK4, Kinase-Glo ATP depletion luminescence.
Calcium-dependent protein kinase 4 (Plasmodium falciparum (isolate 3D7)), sequence (Q8IBS5 whole entry, looked up): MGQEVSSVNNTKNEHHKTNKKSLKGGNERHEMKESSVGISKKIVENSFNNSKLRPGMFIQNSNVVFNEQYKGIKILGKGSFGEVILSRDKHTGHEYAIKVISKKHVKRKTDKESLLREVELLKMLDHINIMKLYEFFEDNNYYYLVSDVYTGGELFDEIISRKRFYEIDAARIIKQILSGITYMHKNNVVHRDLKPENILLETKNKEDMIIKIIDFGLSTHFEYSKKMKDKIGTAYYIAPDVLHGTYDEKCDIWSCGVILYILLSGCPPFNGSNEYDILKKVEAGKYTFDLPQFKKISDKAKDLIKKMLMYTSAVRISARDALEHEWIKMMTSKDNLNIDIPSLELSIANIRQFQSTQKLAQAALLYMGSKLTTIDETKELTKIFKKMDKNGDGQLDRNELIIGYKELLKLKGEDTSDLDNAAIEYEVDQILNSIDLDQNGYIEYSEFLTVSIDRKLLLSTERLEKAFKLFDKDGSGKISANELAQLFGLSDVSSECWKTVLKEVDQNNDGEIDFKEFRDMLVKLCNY

Unmarked numbers belong to inactive results. For some assays here: Potency and affinity values are given separately. Active and inactive are the calls of the source. Unless noted, how the calls were made is not given here.

L-lactate dehydrogenase (Plasmodium falciparum (isolate CDC / Honduras)), sequence (Q27743 whole entry, looked up): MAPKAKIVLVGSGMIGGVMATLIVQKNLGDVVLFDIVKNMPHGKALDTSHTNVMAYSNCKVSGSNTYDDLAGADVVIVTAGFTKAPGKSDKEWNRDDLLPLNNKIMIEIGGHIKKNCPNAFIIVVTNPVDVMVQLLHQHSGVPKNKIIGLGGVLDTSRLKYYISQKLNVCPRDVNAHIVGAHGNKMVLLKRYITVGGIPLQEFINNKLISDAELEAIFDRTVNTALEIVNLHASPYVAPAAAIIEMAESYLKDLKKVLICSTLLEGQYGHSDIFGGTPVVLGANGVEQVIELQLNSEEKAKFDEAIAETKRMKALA

Broadly, the inhibition is the drop in the measured response relative to a control, in per cent. As to `COc1cc([N+](=O)[O-])ccc1NC(=O)Nc1ccc(OC(F)(F)F)cc1`, the growth inhibition is 72% (active) in experiment [1] and 84% (active) in experiment [4]. Besides, the results for the inhibition in experiment [2] and in experiment [3] were 14% and 3%, respectively. Also, the result in experiment [5], in experiment [6], in experiment [7] and in experiment [8] was inactive.
Turning to `COc1ccc2nccc([C@@H](O)CN3CCC(NC(=O)C(c4cc5ccccc5o4)N4CCN(C(c5ccccc5)c5ccccc5)CC4)CC3)c2c1` (some centres not stated), the growth inhibition in experiment [1] and in experiment [4] was 100% (active) in each case. Also, the inhibition in experiment [2] was 18%; in experiment [3] it was -4%. Besides, the outcome in experiment [5], in experiment [6], in experiment [7] and in experiment [8] was inactive.
As to `Cc1ccc(Cn2cnc(N3CC(C)NC(C)C3)cc2=O)cc1NC(=O)Nc1ccc(-c2ccccc2)cc1` (configuration not stated), the growth inhibition in experiment [1] was 15%; in experiment [4] it was 96% (active). In addition, the inhibition was 18% in experiment [2] and 4% in experiment [3]. Also, the result in experiment [5], in experiment [6], in experiment [7] and in experiment [8] was inactive.
`Cc1cc(NC2CCN(CC3CCCCC3)CC2)nc(Nc2ccccc2Cl)n1`: the results for the growth inhibition in experiment [1] and in experiment [4] were 31% and 100% (active), respectively. For the same molecule, the inhibition in experiment [2] is 28%; in experiment [3] it was 4%. Moreover, the outcome in experiment [5], in experiment [6], in experiment [7] and in experiment [8] was inactive.
For `CC(C)(C)c1ccc2nc(-c3ccc(/C=C/C(=O)NCc4cccc(C(F)(F)F)c4)cc3)[nH]c2c1`, the growth inhibition in experiment [1] was 11%; in experiment [4], 93% (active). The inhibition was 31% in experiment [2] and -16% in experiment [3]. The outcome in experiment [5], in experiment [6], in experiment [7] and in experiment [8] was inactive.
As for `COc1ccc2nccc(NC(=O)C3CCC(NCc4cnc(SC)c([N+](=O)[O-])c4)CC3)c2n1` (configuration not stated), the values for the growth inhibition in experiment [1] and in experiment [4] were 44% and 89% (active), respectively. For the same molecule, the inhibition is 8% in experiment [2] and 5% in experiment [3]. Besides, the result in experiment [5], in experiment [6], in experiment [7] and in experiment [8] was inactive.
For the molecule `Fc1ccc2nc(-c3ccc(-c4ccc(CNCC5CCCO5)cc4)cc3)[nH]c2c1` (configuration not stated), the growth inhibition in experiment [1] was 100% (active); in experiment [4], 101% (active). In addition, the inhibition in experiment [2] was 26%; in experiment [3] it was -3%. Moreover, the outcome in experiment [5], in experiment [6], in experiment [7] and in experiment [8] was inactive.
Regarding `CNCc1ccc2nc(-c3coc(Cc4cc(Cl)ccc4OCC(C)C)n3)[nH]c2c1`, the growth inhibition in experiment [1] was 95% (active); in experiment [4] it was 101% (active). Further, the inhibition in experiment [2] is 34%; in experiment [3], 2%. The result in experiment [5], in experiment [6], in experiment [7] and in experiment [8] was inactive.
On to `Cn1nc(-c2cccc(CNCc3ccccc3)c2)c2cnc(NC3CCCC3)nc21`, for which the figures for the growth inhibition in experiment [1] and in experiment [4] were 11% and 85% (active), respectively. The inhibition was 5% in experiment [2] and 1% in experiment [3]. The outcome in experiment [5], in experiment [6], in experiment [7] and in experiment [8] was inactive.
In the case of `CCOc1ccc2c(NN=Cc3cc(OC)c(OC)cc3OC)cc(C)nc2c1`, the results for the growth inhibition in experiment [1] and in experiment [4] were 97% (active) and 101% (active), respectively. Further, the inhibition in experiment [2] was 24%; in experiment [3] it was 4%. The outcome in experiment [5], in experiment [6], in experiment [7] and in experiment [8] was inactive.
Turning to `CN1CC[C@@H](Oc2cc(Nc3nc(-c4ccc(C#N)cc4)cs3)ccc2Cl)C1`, the values for the growth inhibition in experiment [1] and in experiment [4] were 24% and 99% (active), respectively. Further, the inhibition was 12% in experiment [2] and -1% in experiment [3]. Further, the result in experiment [5], in experiment [6], in experiment [7] and in experiment [8] was inactive.
Regarding `CCOc1ccc(N2CCN(CCCCNC(=O)c3ccc(NC(=O)c4ccc(Cl)cc4)cc3)CC2)c(OCC)c1`, the results for the growth inhibition in experiment [1] and in experiment [4] were 65% (active) and 102% (active), respectively. Moreover, the inhibition was 36% in experiment [2] and 2% in experiment [3]. For the same molecule, the result in experiment [5], in experiment [6], in experiment [7] and in experiment [8] was inactive.
With `O=S(=O)(Nc1cccc(CCN2CCC(N3CCCCC3)CC2)c1)c1ccc(Cl)cc1`, the growth inhibition is 23% in experiment [1] and 94% (active) in experiment [4]. Besides, the results for the inhibition in experiment [2] and in experiment [3] were 18% and -1%, respectively. Moreover, the result in experiment [5], in experiment [6], in experiment [7] and in experiment [8] was inactive.
With `COc1ccc(C(=O)[C@H]2C[C@@H]2CN(C)CCC(O)c2ccc(Cl)c(Cl)c2)cc1` (some centres not stated), the results for the growth inhibition in experiment [1] and in experiment [4] were 86% (active) and 94% (active), respectively. Moreover, the results for the inhibition in experiment [2] and in experiment [3] were 24% and -8%, respectively. Also, the outcome in experiment [5], in experiment [6], in experiment [7] and in experiment [8] was inactive.
As for `COc1cccc(COCC(O)CN(CCc2ccccn2)C(=O)c2ccccc2F)c1` (configuration not stated), the growth inhibition in experiment [1] was 30%; in experiment [4], 97% (active). The results for the inhibition in experiment [2] and in experiment [3] were 61% (active) and -1%, respectively. Moreover, the outcome in experiment [5], in experiment [6], in experiment [7] and in experiment [8] was inactive.
On to `COc1cccc(-c2cnc(N)c(-c3nc4ccc(C(F)(F)F)cc4[nH]3)c2)c1`, for which the growth inhibition in experiment [1] is 30%; in experiment [4], 99% (active). Besides, the inhibition is 5% in experiment [2] and -4% in experiment [3]. Further, the outcome in experiment [5], in experiment [6], in experiment [7] and in experiment [8] was inactive.
Regarding `COc1cc(Cc2cnc(N)nc2N)ccc1OCc1ccc(F)c(F)c1`, the growth inhibition is 31% in experiment [1] and 90% (active) in experiment [4]. Further, the values for the inhibition in experiment [2] and in experiment [3] were 10% and 3%, respectively. Besides, the outcome in experiment [5], in experiment [6], in experiment [7] and in experiment [8] was inactive.
`O=C(NCC1CC1)C1CCN(C(c2ccc(Cl)cc2)c2ccc(Cl)cc2)CC1`: the growth inhibition is 95% (active) in experiment [1] and 99% (active) in experiment [4]. For the same molecule, the inhibition in experiment [2] is 3%; in experiment [3], 1%. Besides, the result in experiment [5], in experiment [6], in experiment [7] and in experiment [8] was inactive.
In the case of `CC(=O)Nc1ccc(OCCCN(Cc2ccccc2C(F)(F)F)c2ccc(C(F)(F)F)c(C#N)c2)c(Cl)c1`, the growth inhibition in experiment [1] was 43%; in experiment [4] it was 85% (active). The inhibition is 5% in experiment [2] and 3% in experiment [3]. Further, the result in experiment [5], in experiment [6], in experiment [7] and in experiment [8] was inactive.

The values are drawn from PubChem BioAssay.
